Potency data for 17 molecules are collected here from PubChem BioAssay AID1489 (National Center for Advancing Translational Sciences (NCATS), 2009).

Records with an inconclusive call do not appear. Where a call stands in place of a potency, no number is given. Activity calls are given as the source filed them. The call rests on the fitted dose curve; in most records, active means well fitted antagonist curve with a large enough effect in the main read-out, with a control signal flat; inconclusive means small, poorly fitted or top-dose-only effect; inactive means no such curve, though single readings can be large or run the other way.

Neuropeptide S receptor (Homo sapiens), sequence (Q6W5P4 whole entry, looked up): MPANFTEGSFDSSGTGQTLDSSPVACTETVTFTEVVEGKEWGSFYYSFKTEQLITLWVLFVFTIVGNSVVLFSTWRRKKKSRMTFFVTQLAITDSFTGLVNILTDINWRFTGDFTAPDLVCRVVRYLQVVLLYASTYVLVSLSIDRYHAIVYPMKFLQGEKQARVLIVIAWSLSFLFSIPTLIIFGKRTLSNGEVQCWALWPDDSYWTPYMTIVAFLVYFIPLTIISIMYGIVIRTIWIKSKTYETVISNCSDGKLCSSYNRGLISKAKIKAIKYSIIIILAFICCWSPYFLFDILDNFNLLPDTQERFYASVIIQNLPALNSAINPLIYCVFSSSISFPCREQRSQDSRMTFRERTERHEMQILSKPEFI

For this experiment, the target named is Neuropeptide S receptor (Homo sapiens) (UniProt Q6W5P4). As to the kind of experiment: Confirmation Concentration-Response Assay for Antagonists of the Neuropeptide S Receptor: Calcium Signal Transduction. As to conditions: CHO-NPSR cells, NPS-induced calcium flux, FDSS; series mostly up to 19.3 µM. In outline:
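CHO cells stably expressing human NPSR, loaded with calcium dye; compounds added, then stimulated with NPS (60 nM in stimulation reagent). Fluorescence (Ex 480, Em 520–560 nm) recorded kinetically on FDSS; AC50 from Hill fit.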
Take `O=c1cc(CNCCCO)c2ccccc2[nH]1`: the Potency result was “inactive”. In the case of `COc1cc(/C=C2\SC(c3ccc(C)cc3)=NC2=O)cc(OC)c1O`, the Potency entry was “inactive”. As to `CCOc1ccc(N2C(=O)CC(NCCc3ccncc3)C2=O)cc1` (configuration not stated), the Potency entry was “inactive”. Consider `CCOC(=O)C1CCCN(c2ncnc3c2oc2ccccc23)C1` (configuration not stated), for which the Potency was 12.6 µM (active).

`CCSc1nc2c(c(=O)n1Cc1ccccc1)SC(C)C2` (configuration not stated): the Potency result is “inactive”. `Cc1oc2c(c1C(=O)NCc1cccnc1)C(=O)c1ccccc1C2=O`: the Potency result was “inactive”.

Turning to `CN(C)c1ccc(N=Cc2ccco2)cc1`, the Potency result is “inactive”. With `COc1ccc(N=C2S/C(=C\c3ccc(N4CCOCC4)o3)C(=O)N2CCc2c[nH]c3ccccc23)cc1`, the Potency is 2.24 µM (active). Regarding `CN(C)C(=O)Oc1cccc([N+](C)(C)C)c1`, the Potency entry is “inactive”. On to `COc1ccc(C2c3c(ncn(CCN4CCOCC4)c3=N)Oc3ccc4ccccc4c32)cc1OC` (configuration not stated), for which the Potency is 1.58 µM (active). Take `C(=C\c1ccccc1)/C=N/N1CCN(c2ccccn2)CC1`: the Potency entry was “inactive”.

In the case of `Cc1ccc(S(=O)(=O)Nc2ccccc2CNc2c(C)n(C)n(-c3ccccc3)c2=O)cc1`, the Potency result is “inactive”. The figure for `O=C(COC(=O)c1ccccc1C(=O)c1ccc(Cl)c([N+](=O)[O-])c1)NC1CCCCCC1` is 4.47 µM (active); for `COc1ccc(NC(=O)/C(Cl)=C(/Cl)S(=O)Cc2ccc(C)cc2)cn1` (configuration not stated) it is 2.24 µM (active); for `C=CCOc1c(Cl)cc(CNc2ccc(N(C)C)cc2)cc1OC` it is “inactive”.

For the molecule `Cc1ccc(-c2ccc(/C=C3\C(=O)ON=C3c3ccccc3)o2)c([N+](=O)[O-])c1`, the Potency is 2.82 µM (active). As to `CC(C)Cc1nc(N2CCN(C(=O)c3ccccc3)CC2)c(C#N)c2c1CCC2`, the Potency result was “inactive”.
